The sample as a whole holds a higher share of hits than the screen did.
VDR inhibitor = inhibitors of human vitamin D receptor; VDR-SRC2-3 peptide fluorescence polarization, 2 h; hit rate 0.93% among 400,000; Potency, µM, most hits filed as inhibitors; AID 504847
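Inhibition of the VDR/SRC2-3 peptide interaction is quantified by fluorescence polarization. Compounds (23 nl, pintool) incubate with the reagents for 2 hours at ambient room temperature.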
G9a block = G9a (human) methyltransferase inhibition | Q96KQ7 | Potency, µM (series often up to 102 µM), usual class: inhibitors | AID 504332 | G9a H3K9 monomethylation, AlphaScreen, 2 h | hit rate 8.8% among 350,000; further: nearly all actives have a fitted effect of over 75% in size
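AlphaScreen read-out: biotin-H3K9 peptide (500 nM) methylation by 20 nM enzyme with 20 uM SAM, 2 h at room temperature after 15 min compound preincubation; anti-monomethyl H3K9 antibody plus donor/acceptor beads, 10 min dark.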
Sfp PPTase inh = inhibitors of Bacillus subtilis Sfp phosphopantetheinyl transferase; Q9F4F7; Biochemical Sfp PPTase activity, qHTS; Potency, µM, most hits filed as inhibitors; hit rate 3.5% among 310,000;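 further: the enzyme is Sfp with the accession as filed and its product quenches rhodamine fluorescence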
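With Hepes-Na pH 7.6 buffer containing 10 mM MgCl2, Sfp (15 nM) modified BHQ-2-YbbR (12.5 uM) using rhodamine-CoA (5 uM). Two reads 30 minutes apart at 525/598 nm yielded each well's rate.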
12-LOX inh = ALOX12 (human) lipoxygenase inhibition | purified 12hLO, xylenol orange hydroperoxide absorbance | P18054 | AID 1671190 | hit rate 1.1% among 580,000 | Potency, µM (series often up to 108 µM), actives largely listed as inhibitors
Target sequence (P18054 whole entry, looked up): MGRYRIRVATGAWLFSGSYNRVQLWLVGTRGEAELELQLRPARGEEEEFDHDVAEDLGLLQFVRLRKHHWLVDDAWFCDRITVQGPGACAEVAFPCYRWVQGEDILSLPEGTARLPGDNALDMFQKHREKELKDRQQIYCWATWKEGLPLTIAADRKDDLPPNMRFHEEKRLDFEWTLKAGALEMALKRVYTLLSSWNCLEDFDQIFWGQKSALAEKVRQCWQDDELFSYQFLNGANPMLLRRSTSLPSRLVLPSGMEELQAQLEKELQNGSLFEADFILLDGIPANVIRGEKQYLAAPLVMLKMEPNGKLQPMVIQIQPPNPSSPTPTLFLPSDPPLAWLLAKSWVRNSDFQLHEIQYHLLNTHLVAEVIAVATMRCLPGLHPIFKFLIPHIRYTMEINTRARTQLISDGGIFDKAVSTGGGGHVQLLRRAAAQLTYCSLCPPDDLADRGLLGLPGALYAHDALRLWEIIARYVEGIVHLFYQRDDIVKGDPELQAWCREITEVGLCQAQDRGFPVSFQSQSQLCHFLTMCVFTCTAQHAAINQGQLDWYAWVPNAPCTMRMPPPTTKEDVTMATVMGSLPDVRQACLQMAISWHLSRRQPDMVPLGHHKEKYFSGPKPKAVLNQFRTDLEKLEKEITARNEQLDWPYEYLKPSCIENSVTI
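Hydroperoxide product was detected by ferrous iron/xylenol orange as the 573 to 405 nm absorbance ratio. Arachidonic acid at 40 uM (final) was turned over for 30 min at room temperature by 150 nM human 12hLO, pH 7.0 Hepes buffer, after 15 min compound preincubation.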
GRP78 ERSR act = inducers of ER stress response in human glioma cells. U87-MG GRP78 promoter luciferase reporter, 16 h. Potency, µM, actives largely listed as activators. hit rate 0.02% among 420,000; further: series mostly up to about 76 µM; nearly all actives have a fitted effect of over 35% in size
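Stably transfected U87-MG glioma cells carrying a GRP78-based luciferase sensor; 16 h compound incubation. Luminescence end-point read 10 min after Bright-Glo addition at room temperature.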
Numbers stand for hits; [ ] = dose if it differs, or a comment. The call rests on the fitted dose curve; in most records, active means well fitted curve in the direction sought with a large enough effect; inconclusive means small, poorly fitted or top-dose-only effect, or another doubt; inactive means no such curve, though single readings can be large; an effect the other way counts as inactive or inconclusive.

Results for Cc1nnc(NC(=O)C2CC(c3ccccc3)=NO2)s1 (stereo unspecified) ?
12-LOX inh: inactive

What do the screens show for `C=CCNC(=O)CN1CCC(O)(c2ccccc2)CC1`?
VDR inhibitor: inactive; G9a block: inactive; Sfp PPTase inh: inactive; 12-LOX inh: inactive; GRP78 ERSR act: inactive

What do the screens show for `O=C(Nc1ccccc1)N(Cc1ccc(Cl)cc1)c1ccccn1`?
12-LOX inh: inactive

What do the screens show for `CC(C)(C)N=C1NN=C(c2ccc(Cl)cc2)CS1`?
VDR inhibitor: inactive; G9a block: inactive; Sfp PPTase inh: inactive; 12-LOX inh: inconclusive; GRP78 ERSR act: inactive

What do the screens show for `O=C(NCC1CCCO1)c1nc2c(nnn2Cc2ccc(F)cc2)c(=O)[nH]1` (stereo unspecified)?
VDR inhibitor: inactive; G9a block: 50µM; Sfp PPTase inh: inactive; 12-LOX inh: inconclusive; GRP78 ERSR act: inactive

Results for Cc1nc(NCCOc2ccccc2)sc1C(=O)Nc1ccccc1 ?
VDR inhibitor: inactive; G9a block: 45µM; Sfp PPTase inh: inactive; 12-LOX inh: inconclusive; GRP78 ERSR act: inactive

How did CN(C(=O)CSc1n[nH]c(N)n1)C1CCCCC1 do in these assays?
VDR inhibitor: inactive; 12-LOX inh: inactive; GRP78 ERSR act: inactive

How did Cc1c(C(=O)NNC(=O)c2csc(N3CCOCC3)n2)oc2ccc(Br)cc12 do in these assays?
12-LOX inh: 40µM; GRP78 ERSR act: inactive

How did COc1ccc(-c2ccc(SCC(=O)Nc3nccs3)nn2)cc1OC do in these assays?
VDR inhibitor: inactive; G9a block: inactive; Sfp PPTase inh: inactive; 12-LOX inh: inactive; GRP78 ERSR act: inactive

Results for O=C(NC(=S)Nc1ccccc1C(=O)O)c1ccc2ccccc2c1 ?
VDR inhibitor: inactive; G9a block: 28µM; Sfp PPTase inh: 45µM; 12-LOX inh: 25µM; GRP78 ERSR act: inactive

Results for CC(=O)c1cccc(Nc2nc(=O)c3cccnc3s2)c1 ?
VDR inhibitor: inactive; G9a block: 50.1µM; Sfp PPTase inh: inactive; 12-LOX inh: inactive; GRP78 ERSR act: inactive

Results for COc1ccc(-c2[nH]n(-c3ccc([N+](=O)[O-])cc3)c(=O)c2C=NCc2ccncc2)cc1 ?
VDR inhibitor: inactive; G9a block: inactive; Sfp PPTase inh: inactive; 12-LOX inh: inactive; GRP78 ERSR act: inactive

How did COC(=O)c1ccc2c(=O)[nH]c(CN3c4ccccc4CC3C)nc2c1 (stereo unspecified) do in these assays?
VDR inhibitor: inactive; G9a block: 11.2µM; Sfp PPTase inh: inactive; 12-LOX inh: inactive; GRP78 ERSR act: inactive

Results for COC(=O)C(=O)/C=C(\O)c1c(C)cc(C)cc1C ?
VDR inhibitor: inactive; G9a block: 18µM; Sfp PPTase inh: inactive; 12-LOX inh: inactive; GRP78 ERSR act: inactive

What do the screens show for `CCn1c(=O)c(-c2cc(=O)[nH][nH]2)c(O)c2ccccc21`?
VDR inhibitor: inactive; G9a block: inactive; Sfp PPTase inh: inactive; 12-LOX inh: inactive; GRP78 ERSR act: inactive

How did Cc1nc(NCc2ccccc2)sc1C(=O)NC1CC1 do in these assays?
12-LOX inh: inactive

Results for O=C(O)CCCNS(=O)(=O)c1ccc(NCc2ccccc2)c(C(=O)O)c1 ?
VDR inhibitor: inactive; G9a block: 22µM; Sfp PPTase inh: inactive; 12-LOX inh: inactive; GRP78 ERSR act: inactive

What do the screens show for `COC(=O)c1ccc2nc(NC(=O)COC(=O)CSc3nc(C)cc(C)n3)sc2c1`?
VDR inhibitor: inactive; G9a block: 12.6µM; Sfp PPTase inh: inactive; 12-LOX inh: inactive; GRP78 ERSR act: inactive

What do the screens show for `O=C(O)CCc1ccc(-c2cccs2)n1NC(=O)c1ccc(Cl)cc1`?
VDR inhibitor: inactive; G9a block: inactive[12.7 µM]; Sfp PPTase inh: 25.1µM; 12-LOX inh: inconclusive; GRP78 ERSR act: inactive

What do the screens show for `O=c1[nH]c(-c2ccccn2)nc2sc(-c3ccccc3)cc12`?
VDR inhibitor: 79.4µM; G9a block: 8.91µM; Sfp PPTase inh: 3.98µM; 12-LOX inh: inactive; GRP78 ERSR act: inconclusive

Results for Cc1cccc(N2CCN(C(=O)c3ccc4c(c3)NC(=O)C(CSCc3ccc(F)cc3)N4)CC2C)c1 (stereo unspecified) ?
G9a block: 14.1µM; Sfp PPTase inh: 56.2µM

Results for CCN(CC)CCN1C(=O)C(=O)/C(=C(/O)c2c(C)[nH]c(C(=O)OC)c2C)C1c1cccc(OC)c1 (stereo unspecified) ?
VDR inhibitor: inactive; G9a block: inconclusive; Sfp PPTase inh: inactive; 12-LOX inh: inactive; GRP78 ERSR act: inactive

Results for O=C(COc1cccc2ccccc12)Nc1cc(Cl)ccc1C(=O)O ?
VDR inhibitor: inactive; G9a block: inactive; Sfp PPTase inh: inactive; 12-LOX inh: inconclusive; GRP78 ERSR act: inactive

How did CSc1ccccc1C(=O)Nc1cccc2ccccc12 do in these assays?
12-LOX inh: inactive

Results for O=C(COc1ccc(Cl)cc1)Nc1c(-c2cccs2)nc2ccccn12 ?
VDR inhibitor: inactive; G9a block: inactive; Sfp PPTase inh: inactive; 12-LOX inh: inactive; GRP78 ERSR act: inactive

Results for CCCCn1cnc2cc(NCc3ccccc3Cl)ccc21 ?
VDR inhibitor: inactive; G9a block: 14µM; 12-LOX inh: inactive; GRP78 ERSR act: inactive

What do the screens show for `CC1CCCN(CCCNC(=O)CN2C(=O)CCn3nc(-c4cn(C)c5ccccc45)cc32)C1` (stereo unspecified)?
12-LOX inh: inactive

Results for CCN(c1ccccc1)S(=O)(=O)c1ccc(OC)c(NC(=O)CNC)c1 ?
VDR inhibitor: inactive; G9a block: inactive[12.7 µM]; Sfp PPTase inh: inactive; 12-LOX inh: inconclusive; GRP78 ERSR act: inactive

What do the screens show for `CCN(CCCNC(=O)C1CCN(S(=O)(=O)N2CCOCC2)CC1)c1cccc(C)c1`?
VDR inhibitor: inactive; G9a block: 35.5µM; Sfp PPTase inh: inactive; 12-LOX inh: inactive; GRP78 ERSR act: inactive

How did CC1(C)C2CCC(C2)C1(C)NC(=O)CNC1CCCCC1 (stereo unspecified) do in these assays?
VDR inhibitor: inactive; G9a block: 13µM; Sfp PPTase inh: inactive; 12-LOX inh: inactive; GRP78 ERSR act: inactive

What do the screens show for `Nc1ccccc1C12CC3CC(CC(C3)C1)C2`?
12-LOX inh: inactive

Results for Cc1sc(NC(=O)CSc2nnnn2C)c(C#N)c1C ?
VDR inhibitor: inactive; Sfp PPTase inh: inactive; 12-LOX inh: inactive; GRP78 ERSR act: inactive

How did CC(c1n[nH]c(=S)n1Cc1ccccc1)N(C)C (stereo unspecified) do in these assays?
VDR inhibitor: inconclusive; G9a block: 10µM; Sfp PPTase inh: 89µM; 12-LOX inh: inactive; GRP78 ERSR act: inactive

Results for COCCN(C)C(=O)C(C)(C)Oc1nn(Cc2cccc(Cl)c2)c2ccccc12 ?
12-LOX inh: inactive

Results for COc1ccccc1C(=O)Nc1ncc2c(n1)CC(c1ccco1)CC2=O (stereo unspecified) ?
VDR inhibitor: inactive; G9a block: 50µM; Sfp PPTase inh: inactive; 12-LOX inh: inconclusive; GRP78 ERSR act: inactive

Results for CCCS(=O)(=O)c1c(S(=O)(=O)CCC)c2c(N)cccn2c1C(=O)c1ccc(OC)cc1 ?
VDR inhibitor: inactive; Sfp PPTase inh: inactive; 12-LOX inh: inactive; GRP78 ERSR act: inactive

Results for Cc1ccc(NC(=S)Nc2cccc3ccccc23)cc1 ?
VDR inhibitor: inactive; Sfp PPTase inh: inactive; 12-LOX inh: inconclusive; GRP78 ERSR act: inactive

How did CCOCCCNC(=O)c1cc(C2CC2)nc2ccccc12 do in these assays?
12-LOX inh: inactive

Compound activity: PubChem, National Center for Advancing Translational Sciences (NCATS)
